Source: PubChem BioAssay (EPA / NIEHS)
Records with an inconclusive call do not appear. The source made the active and inactive calls. The calls were made as follows, unless noted: active = hit-call score of the fitted dose curve at least 0.9, where 1 is the maximum; inconclusive = response in the unintended direction; inactive = score below 0.9.

How the values were obtained:
[1] = target: Cellular tumor antigen p53 (Homo sapiens) (UniProt P04637); assay: TOX21_p53_BLA_p2_ratio: Tox21 HCT-116 p53 Agonism Beta-lactamase Assay, Ratio, Phase 2 (AID 2283592)
Chain of Cellular tumor antigen p53 (Homo sapiens) (P04637 whole entry, looked up): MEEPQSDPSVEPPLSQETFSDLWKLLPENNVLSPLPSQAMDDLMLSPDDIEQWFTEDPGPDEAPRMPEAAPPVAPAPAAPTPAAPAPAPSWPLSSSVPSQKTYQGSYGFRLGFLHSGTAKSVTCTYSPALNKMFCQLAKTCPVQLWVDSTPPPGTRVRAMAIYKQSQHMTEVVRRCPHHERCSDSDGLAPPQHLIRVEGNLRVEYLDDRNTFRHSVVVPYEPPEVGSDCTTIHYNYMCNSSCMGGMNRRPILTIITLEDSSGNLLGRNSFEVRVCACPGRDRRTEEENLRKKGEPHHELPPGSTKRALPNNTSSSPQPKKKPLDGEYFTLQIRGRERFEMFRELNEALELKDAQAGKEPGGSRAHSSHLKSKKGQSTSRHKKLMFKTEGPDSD
Outline: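 Gain-of-signal p53 agonism was scored from the beta-lactamase FRET ratio (460/530 nm, 405 nm excitation) in HCT116 cells treated 16 h at 37C, 5% CO2, with DMSO serving as negative control and baseline.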

[2] = TOX21_p53_BLA_p3_viability: Viability Assessment in the Tox21 HCT-116 p53 Agonism Beta-lactamase Assay, Phase 3 (AID 2283593);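 also: cells exposed to compound for 16 h before reading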
Outline: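 HCT116 cells, 4000/well, dosed 5 h after plating by pin transfer (217-fold dilution from DMSO stock) and incubated 16 h at 37C, 5% CO2. Viability read as ATP luminescence with CellTiter-Glo after 30 min at room temperature.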

[3] = target: Cellular tumor antigen p53 (Homo sapiens) (UniProt P04637); assay: TOX21_p53_BLA_p3_ratio: Tox21 HCT-116 p53 Agonism Beta-lactamase Assay, Ratio, Phase 3 (AID 2283596)
Outline: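 HCT116 p53-bla cells (4000/well) given compound in DMSO (217-fold dilution) after 5 h, incubated 16 h at 37C. CCF4-AM substrate 2 h at room temperature; 460/530 nm emission ratio, gain fitted against DMSO.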

[4] = TOX21_p53_BLA_p4_viability: Viability Assessment in the Tox21 HCT-116 p53 Agonism Beta-lactamase Assay, Phase 4 (AID 2283597);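 also: hits lower the luminescence signal meaning cytotoxicity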
Outline: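 Following a 16 h exposure at 37C, the treated HCT116 wells were first read for the FRET ratio. They were then lysed with CellTiter-Glo, and ATP luminescence was recorded after 30 min at room temperature.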

[5] = target: Cellular tumor antigen p53 (Homo sapiens) (UniProt P04637); assay: TOX21_p53_BLA_p5_ratio: Tox21 HCT-116 p53 Agonism Beta-lactamase Assay, Ratio, Phase 5 (AID 2283599)
Outline: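 HCT-116 p53-bla cells (4000/well) plated 5 h, dosed with compound (217-fold DMSO dilution) for 16 h at 37 C; CCF4-AM substrate 2 h at room temperature. Activity is the 460/530 nm emission ratio (405 nm excitation), fitted in gain-of-signal direction versus DMSO.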

[6] = target: Cellular tumor antigen p53 (Homo sapiens) (UniProt P04637); assay: TOX21_p53_BLA_p4_ratio: Tox21 HCT-116 p53 Agonism Beta-lactamase Assay, Ratio, Phase 4 (AID 2283601)
Outline: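 HCT-116 p53 beta-lactamase reporter cells (4000/well) preincubated 5 h, then compound (217-fold dilution of DMSO stock) for 16 h at 37C. CCF4-AM substrate added 2 h at room temperature; 460/530 nm emission ratio fitted upward versus DMSO.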

[7] = TOX21_p53_BLA_p5_viability: Viability Assessment in the Tox21 HCT-116 p53 Agonism Beta-lactamase Assay, Phase 5 (AID 2283600)
Outline: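 After the 460/530 nm beta-lactamase measurement, the wells received an ATP-detection luciferase reagent; signal was read 30 min later at RT. Compound treatment lasted 16 h on cells pre-incubated 5 h post-seeding.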

[8] = target: T1, Thyroid hormone receptor alpha (Rattus norvegicus) + Thyroid hormone receptor beta (Rattus norvegicus) (UniProt P18113+P63059); assay: TOX21_TR_LUC_GH3_Antagonist_Followup: Tox21 GH3 Thyroid Hormone Receptor Antagonism Luciferase Follow-Up Assay (AID 2283942)
T1 sequence (P63059 whole entry, looked up): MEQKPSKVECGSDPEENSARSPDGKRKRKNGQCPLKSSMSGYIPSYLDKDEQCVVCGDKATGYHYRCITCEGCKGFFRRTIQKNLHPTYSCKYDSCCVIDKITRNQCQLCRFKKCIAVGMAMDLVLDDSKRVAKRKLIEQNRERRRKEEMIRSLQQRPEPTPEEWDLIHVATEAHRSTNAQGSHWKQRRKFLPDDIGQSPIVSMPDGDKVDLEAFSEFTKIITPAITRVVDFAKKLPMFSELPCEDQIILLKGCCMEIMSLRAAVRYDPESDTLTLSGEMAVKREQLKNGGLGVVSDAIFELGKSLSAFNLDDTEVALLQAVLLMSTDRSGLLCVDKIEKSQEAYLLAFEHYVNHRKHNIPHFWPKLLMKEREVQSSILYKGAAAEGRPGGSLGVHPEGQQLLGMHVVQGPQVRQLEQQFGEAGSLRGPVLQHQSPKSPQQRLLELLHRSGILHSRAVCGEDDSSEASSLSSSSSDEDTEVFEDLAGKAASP
T1 sequence (P18113 whole entry, looked up): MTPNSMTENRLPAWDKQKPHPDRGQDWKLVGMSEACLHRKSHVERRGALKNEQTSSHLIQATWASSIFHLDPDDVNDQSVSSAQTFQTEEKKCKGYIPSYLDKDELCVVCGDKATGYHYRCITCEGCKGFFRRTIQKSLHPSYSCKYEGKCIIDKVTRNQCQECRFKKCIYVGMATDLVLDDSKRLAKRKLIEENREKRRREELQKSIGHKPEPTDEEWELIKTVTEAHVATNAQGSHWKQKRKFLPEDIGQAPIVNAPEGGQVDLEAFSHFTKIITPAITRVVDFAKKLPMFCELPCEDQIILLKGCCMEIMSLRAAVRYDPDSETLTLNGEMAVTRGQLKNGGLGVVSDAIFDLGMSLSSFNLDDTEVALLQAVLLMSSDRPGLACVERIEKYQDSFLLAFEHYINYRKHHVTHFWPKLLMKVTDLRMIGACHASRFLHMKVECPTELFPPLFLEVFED
Outline: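 Antagonist mode: GH3 cells seeded 1,500/well, compounds at 15 concentrations (92 uM to 5nM final) plus T3 at 1.0 nM final, 24 h at 37C. Luciferase read with ONE-Glo after 30 min at room temperature.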

[9] = target: THRB (gene 7068) (UniProt P10828); assay: TOX21_TRB_BLA_Antagonist_Followup_ratio: Tox21 Thyroid Hormone Receptor beta Antagonism Beta-lactamase (BLA) Follow-Up Assay, Ratio (AID 2283958)
Chain of THRB (gene 7068) (P10828 whole entry, looked up, the tested form may be a part): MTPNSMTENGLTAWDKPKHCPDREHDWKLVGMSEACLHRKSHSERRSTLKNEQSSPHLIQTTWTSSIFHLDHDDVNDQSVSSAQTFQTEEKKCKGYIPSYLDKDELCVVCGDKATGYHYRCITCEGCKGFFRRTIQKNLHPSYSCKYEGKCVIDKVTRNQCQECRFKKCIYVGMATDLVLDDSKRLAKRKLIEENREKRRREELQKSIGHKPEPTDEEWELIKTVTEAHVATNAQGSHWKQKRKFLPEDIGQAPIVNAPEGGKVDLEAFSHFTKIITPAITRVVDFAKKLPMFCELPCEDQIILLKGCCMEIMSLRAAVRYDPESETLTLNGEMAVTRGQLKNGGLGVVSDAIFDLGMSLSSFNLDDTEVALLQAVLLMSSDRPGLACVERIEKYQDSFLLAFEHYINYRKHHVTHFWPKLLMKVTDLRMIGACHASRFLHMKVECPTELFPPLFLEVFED
Outline: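 GAL4-DBD/human TRβ-LBD fusion in GeneBLAzer UAS-bla HEK293T cells, 3,000 cells/well in phenol red-free DMEM with 2% charcoal-stripped FBS; compounds at 11 concentrations in triplicate, 18 h at 37C. CCF4-AM substrate 2 h, 460:530 nm ratio relative to DMSO.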

[10] = target: THRB (gene 7068) (UniProt P10828); assay: TOX21_TRB_COA_Antagonist_Followup_ratio: Tox21 Thyroid Hormone Receptor beta Antagonism through Coactivator Recruitment Follow-Up Assay, Ratio (AID 2283967)
Outline: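 Cell-free TR-FRET: GST-TRb LBD (5.0 nM) with fluorescein-SRC-2 peptide (200 nM) and Tb anti-GST antibody (2 nM), 0.10% BSA. 520:495 nm emission ratio normalized to DMSO (0%) and T3 (100%).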

[11] = TOX21_TR_RXR_BLA_Antagonist_Followup_viability: Viability Assessment in the Tox21 Thyroid Hormone Receptor beta Retinoid X Receptor alpha (RXRa) Antagonism Beta-lactamase (BLA) Follow-Up Assay (AID 2283979)
Outline: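 RXRa-bla HEK293T cells (2,500/well, phenol red-free DMEM, 2% charcoal-stripped FBS) were attached 5 h, then exposed to compounds at 11 concentrations in triplicate for 16 h at 37C. Viability measured by CellTiter-Glo ATP luminescence, bidirectional fitting versus DMSO.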

[12] = TOX21_p53_BLA_p2_viability: Viability Assessment in the Tox21 HCT-116 p53 Agonism Beta-lactamase Assay, Phase 2 (AID 2283591);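 also: compound exposure lasted 16 h at 37 °C; actives lower the ATP signal meaning cytotoxicity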
Outline: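 HCT116 p53-bla cells, 4000/well, dosed after 5 h plating (217-fold dilution of DMSO stocks) and incubated 16 h at 37C. Viability taken as cellular ATP by CellTiter-Glo luminescence after 30 min RT; signal loss marks cytotoxicity.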

[13] = target: T1, Thyroid hormone receptor alpha (Rattus norvegicus) + Thyroid hormone receptor beta (Rattus norvegicus); assay: TOX21_TR_LUC_GH3_Agonist_Followup: Tox21 GH3 Thyroid Hormone Receptor Agonism Luciferase Follow-Up Assay (AID 2283939)
Outline: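 Rat GH3 cells (1,500/well) in serum-free assay medium, treated with 15-point series, 92 uM to 5 nM final, for 24 h at 37C. Luciferase via ONE-Glo luminescence; gain of signal fitted against DMSO, T3 positive control.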

[14] = target: THRA (gene 7067) (UniProt P10827); assay: TOX21_TRA_COA_Agonist_Followup_ratio: Tox21 Thyroid Hormone Receptor alpha Agonism through Coactivator Recruitment Follow-Up Assay, Ratio (AID 2283948; active = hit-call score of the fitted dose curve at least 0.9, where 1 is the maximum; inactive = score below 0.9)
Chain of THRA (gene 7067) (P10827 whole entry, looked up, the tested form may be a part): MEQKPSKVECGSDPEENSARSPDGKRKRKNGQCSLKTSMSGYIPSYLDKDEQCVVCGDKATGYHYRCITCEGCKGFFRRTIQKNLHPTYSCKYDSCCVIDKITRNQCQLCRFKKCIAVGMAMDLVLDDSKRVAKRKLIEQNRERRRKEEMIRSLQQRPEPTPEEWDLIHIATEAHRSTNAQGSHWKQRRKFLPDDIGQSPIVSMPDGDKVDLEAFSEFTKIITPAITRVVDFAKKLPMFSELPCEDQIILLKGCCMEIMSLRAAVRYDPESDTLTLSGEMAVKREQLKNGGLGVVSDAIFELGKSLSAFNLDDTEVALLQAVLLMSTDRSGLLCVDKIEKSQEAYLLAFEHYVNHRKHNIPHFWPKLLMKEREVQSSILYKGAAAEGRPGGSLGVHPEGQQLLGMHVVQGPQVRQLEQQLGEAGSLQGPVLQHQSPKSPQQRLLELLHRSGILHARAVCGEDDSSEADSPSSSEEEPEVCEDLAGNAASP
Outline: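 Cell-free TR-FRET coactivator recruitment: GST-tagged TRα LBD (2.5 nM) with 0.10% BSA was incubated with compound, then fluorescein-SRC-2 peptide (200 nM) and Tb-anti-GST antibody (2 nM) added. 520:495 nm ratio normalized to DMSO (0%) and T3 (100%).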

[15] = target: THRB (gene 7068) (UniProt P10828); assay: TOX21_TRB_BLA_Agonist_Followup_ratio: Tox21 Thyroid Hormone Receptor beta Agonism Beta-lactamase (BLA) Follow-Up Assay, Ratio (AID 2283954)
Outline: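 Human TRβ LBD–GAL4 DBD fusion in GeneBLAzer UAS-bla HEK293T cells; 11 concentrations in triplicate, 18 h at 37°C/5% CO2, T3 as agonist control. CCF4-AM substrate 2 h at room temperature; 460:530 nm ratio fitted for gain of signal versus DMSO.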

[16] = TOX21_TRB_BLA_Agonist_Followup_viability: Viability Assessment in the Tox21 Thyroid Hormone Receptor beta Agonism Beta-lactamase (BLA) Follow-Up Assay (AID 2283956)
Outline: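 TRb-bla HEK293T cells (GAL4-DBD/human TRb LBD) in 2% charcoal-stripped FBS medium were exposed 18 h at 37C to 11 concentrations in triplicate. CellTiter-Glo ATP luminescence was read after 30 min at room temperature, with bidirectional fitting against DMSO.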

[17] = target: THRB (gene 7068) (UniProt P10828); assay: TOX21_TRB_COA_Agonist_Followup_ratio: Tox21 Thyroid Hormone Receptor beta Agonism through Coactivator Recruitment Follow-Up Assay, Ratio (AID 2283963; active = hit-call score of the fitted dose curve at least 0.9, where 1 is the maximum; inactive = score below 0.9)
Outline: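 GST-TRb LBD 5.0 nM + 0.10% BSA + cpd; add fluorescein-SRC-2 200 nM / Tb anti-GST Ab 2 nM; TR-FRET ex 340, em 520:495; norm DMSO 0%, T3 100%.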

[18] = target: Retinoic acid receptor RXR-alpha (Homo sapiens) (UniProt P19793); assay: TOX21_TR_RXR_BLA_Agonist_Followup_ratio: Tox21 Thyroid Hormone Receptor beta Retinoid X Receptor alpha (RXRa) Agonism Beta-lactamase (BLA) Follow-Up Assay, Ratio (AID 2283968)
Chain of Retinoic acid receptor RXR-alpha (Homo sapiens) (P19793 whole entry, looked up, the tested form may be a part): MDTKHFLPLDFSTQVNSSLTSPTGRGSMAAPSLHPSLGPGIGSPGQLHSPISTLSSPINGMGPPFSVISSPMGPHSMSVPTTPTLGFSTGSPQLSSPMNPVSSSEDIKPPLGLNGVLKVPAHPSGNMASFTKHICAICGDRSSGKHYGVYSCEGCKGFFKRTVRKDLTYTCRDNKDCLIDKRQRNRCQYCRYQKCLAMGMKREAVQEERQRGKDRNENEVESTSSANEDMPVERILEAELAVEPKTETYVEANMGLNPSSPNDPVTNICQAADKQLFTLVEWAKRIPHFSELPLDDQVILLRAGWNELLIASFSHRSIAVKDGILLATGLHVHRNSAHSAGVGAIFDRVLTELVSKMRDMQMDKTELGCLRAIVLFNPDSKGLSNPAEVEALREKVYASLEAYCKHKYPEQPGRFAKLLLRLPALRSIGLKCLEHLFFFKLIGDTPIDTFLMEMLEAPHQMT
Outline: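 RXRa-UAS-bla HEK293T cells (GAL4 beta-lactamase reporter) were treated with compounds at 11 concentrations in triplicate for 16 h at 37C/5% CO2, then loaded with CCF4-AM substrate for 2 h at room temperature; activity is the 460:530 nm ratio versus DMSO baseline.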

[19] = TOX21_TR_RXR_BLA_Agonist_Followup_viability: Viability Assessment in the Tox21 Thyroid Hormone Receptor beta Retinoid X Receptor alpha (RXRa) Agonism Beta-lactamase (BLA) Follow-Up Assay (AID 2283970)
Outline: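 RXRa-UAS-bla HEK293T cells seeded at 2,500/well in phenol red-free DMEM with 2% charcoal-stripped FBS, exposed to compound 16h at 37C/5% CO2 in qHTS. Viability read by CellTiter-Glo ATP luminescence; bidirectional fitting against DMSO baseline, signal loss indicating cytotoxicity.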

[20] = UKN5_HCS_SBAD2_cell_viability: Viability Assessment in the University of Konstanz (UKN) Leist Lab Neurite Outgrowth Assay in human iPSC-derived immature Dorsal Root Ganglia Neurons (UKN5) (AID 2284056; active = hit-call score of the fitted dose curve at least 0.9, where 1 is the maximum; inactive = score below 0.9)
Outline: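 iPSC-derived immature peripheral neurons (SBAD2) seeded on Matrigel with CHIR99021, SU5402 and DAPT, dosed 1 h later for 24 h. Viability from Hoechst H-33342 and calcein-AM live staining, high-content imaging; bidirectional fit versus DMSO.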

[21] = UKN5_HCS_SBAD2_neurite_outgrowth: University of Konstanz (UKN) Leist Lab Neurite Outgrowth Assay in human iPSC-derived immature Dorsal Root Ganglia Neurons (UKN5) (AID 2284070; active = hit-call score of the fitted dose curve at least 0.9, where 1 is the maximum; inactive = score below 0.9); conditions: actives raise or lower the signal
Outline: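 Human iPSC-derived immature DRG neurons (SBAD2) on Matrigel with CHIR99021 (1.5 uM), SU5402 (5 uM), DAPT (5 uM); compounds added 1 h post-seeding for 24 h. Calcein-AM neurite area imaged; bidirectional fit vs DMSO.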

[22] = UKN2_HCS_IMR90_neural_migration: University of Konstanz (UKN) Leist Lab Neural Crest Cell Migration Assay in human induced IMR90 Pluripotent Stem Cells (UKN2) (AID 2284204; active = hit-call score of the fitted dose curve at least 0.9, where 1 is the maximum; inactive = score below 0.9); conditions: actives raise or lower the signal
Outline: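 iPSC-derived IMR90 neural crest cells seeded around stoppers on PLO/laminin/fibronectin; migration started in N2-S medium with EGF/FGF, compounds added after 24 h for 24 h. Migration into cell-free area imaged after calcein-AM/Hoechst staining; bidirectional fit versus DMSO.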

[23] = UKN4_HCS_LUHMES_neurite_outgrowth: University of Konstanz (UKN) Leist Lab Neurite Outgrowth Assay in human LUHMES cells (UKN4) (AID 2284206; active = hit-call score of the fitted dose curve at least 0.9, where 1 is the maximum; inactive = score below 0.9); conditions: actives raise or lower the signal
Outline: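 LUHMES neuronal precursors differentiated 2 days, replated without cAMP/GDNF, then exposed to chemicals for 24 h. Neurite area imaged by high-content microscopy after calcein-AM staining; Hoechst H-33342 marks viability. Bidirectional fit versus DMSO.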

[24] = UKN2_HCS_IMR90_cell_viability: Viability Assessment in the University of Konstanz (UKN) Leist Lab Neural Crest Cell Migration Assay in human induced IMR90 Pluripotent Stem Cells (UKN2) (AID 2284233; active = hit-call score of the fitted dose curve at least 0.9, where 1 is the maximum; inactive = score below 0.9;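 also: viability of neural crest cells differentiated from IMR90 iPSC measured by calcein-AM fluorescence imaging; cells exposed to compound for 24 h after a 24 h migration phase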)
Outline: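 Neural crest cells derived from IMR90 iPSC migrate into a stopper-free zone for 24 h in EGF/FGF medium, then are exposed to compound for 24 h. Viability assessed by calcein-AM and Hoechst staining with high-content imaging, fitted bidirectionally versus DMSO.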

Measured: AC50

ClC=CCCl
inactive: [1] | [2] | [3] | [4] | [5] | [6]

CCCCCCCCCCOC(=O)c1ccccc1C(=O)OCCCCCCCCCC
inactive: [1] | [2] | [3] | [5]

C[C@]12CC[C@H]3[C@@H](CCC4=C(Cl)C(=O)CC[C@@]43C)[C@@H]1CC[C@@H]2O
inactive: [1] | [2] | [3] | [4] | [5] | [7] | [6] | [8] | [9] | [10] | [11]

CNc1ccc(C(=O)CC(O)CCC(C)C2OC(=O)CC(O)CC(=O)CC(O)CC(O)CC(O)CC(O)CC3(O)CC(O)C(C(=O)OC)C(CC(O[C@@H]4O[C@H](C)[C@@H](O)[C@H](N)[C@@H]4O)/C=C/C=C/C=C/C=C/C=C/C=C/C=C/C2C)O3)cc1 (stereo partly drawn) (tested in a mixture with another compound)
active: [1] 37.8 µM
inactive: [2] | [3] | [4] | [7] | [6]

N#CC(C#N)=Cc1ccc(O)c(O)c1
inactive: [1] | [2] | [3] | [4] | [5] | [7] | [6]

CN(C)CCCCCCN(C)C
inactive: [12] | [7] | [6]

O=c1[nH]cc(N(CCCl)CCCl)c(=O)[nH]1
inactive: [1] | [2] | [4] | [5]
active: [3] 23 µM

COc1ccc(OC)c([C@@H](O)[C@H](C)N)c1
active: [13] 14.9 µM
inactive: [12] | [7] | [6] | [14] | [15] | [16] | [17] | [18] | [19]

O=C1C=C2C=C[C@@H]3C[C@@]2(O1)[C@H]1CCCCN31
inactive: [1] | [2] | [3] | [4] | [5] | [7]

CNC(C)Cc1ccccc1 (stereo not drawn)
inactive: [1] | [2] | [3] | [5]

C=C[C@H]1CN2CC[C@H]1C[C@@H]2[C@@H](O)c1ccnc2ccccc12
inactive: [1] | [2] | [3] | [4] | [5] | [7] | [6]

CN1CC[C@]23c4c5ccc(O)c4O[C@H]2[C@@H](O)C=C[C@H]3[C@H]1C5
inactive: [12] | [7] | [20] | [21] | [22] | [23] | [24]

ClC=CCl
inactive: [1] | [2] | [3] | [4] | [5] | [7] | [6]

O=C(Cl)c1ccccc1F
inactive: [1] | [2] | [4] | [5] | [7]

O=C(O)C(Br)CBr (stereo not drawn)
inactive: [1] | [2] | [3] | [5] | [6]
